In PubChem BioAssay AID1159580 (chemical genetic matrix, 2015):
The whole screen tested about 5,500 compounds, of which about 2,000 (36%) were called active. Another 18% or so got no clear call; they are omitted. Cut-off read from the data, not from the text of the source: active = normalized growth mostly below about 0.91 (no sharp cut-off); inconclusive = no clear call, values can overlap the other calls; inactive = mostly above about 0.92. Some of the results follow.

Experiment: chemical genetic growth profiling, strain panel (AID 1159580);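 note: tested at 20 µM; growth read once vehicle control cultures reached saturation at 30 °C; 1 = growth at the plate median or of vehicle wells; lower values mean less growth of the strain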
Conditions: S. cerevisiae deletion strains, growth OD

Measured: normalized growth

CC(C)(Oc1ccc(C2CC2(Cl)Cl)cc1)C(=O)O (stereo unspecified)
inactive: locus YAL021C, strain ccr4, hits give low values 1 | locus YAL026C, strain drs2, hits give low values 1 | locus YAL030W, strain snc1, hits give low values 1 | locus YAL040C, strain CLN3, hits give low values 0.988 | locus YBL061C, strain skt5, hits give low values 0.997 | locus YBR009C, strain hhf1, hits give low values 0.995 | locus YBR023C, strain chs3, hits give low values 0.992 | locus YBR171W, strain sec66, hits give low values 0.996 | locus YBR231C, strain swc5, hits give low values 0.997 | locus YBR279W, strain paf1, hits give low values 1.02 | locus YCL011C, strain gbp2, hits give low values 1.01 | locus YCL016C, strain dcc1, hits give low values 0.992 | locus YCL061C, strain MRC1 (second series), hits give low values 0.988 | locus YCL061C, strain MRC1, hits give low values 0.99 | locus YCL069W, strain vba3, hits give low values 1.01 | locus YCR088W, strain abp1, hits give low values 0.997 | locus YDL005C, strain med2, hits give low values 0.998 | locus YDL040C, strain nat1, hits give low values 1 | locus YDR001C, strain nth1, hits give low values 1.01 | locus YDR069C, strain doa4, hits give low values 1 | locus YDR137W, strain rgp1, hits give low values 0.964 | locus YDR159W, strain sac3, hits give low values 0.997 | locus YDR195W, strain ref2 0.989 | locus YDR297W, strain sur2, hits give low values 0.998 | locus YDR334W, strain swr1, hits give low values 1 | locus YDR335W, strain msn5, hits give low values 1 | locus YDR392W, strain spt3, hits give low values 0.944 | locus YEL003W, strain gim4, hits give low values 1.02 | locus YEL037C, strain rad23, hits give low values 1.01 | locus YEL061C, strain CIN8 (second series), hits give low values 1.01 | locus YER002W, strain NOP16, hits give low values 0.962 | locus YER015W, strain faa2, hits give low values 0.994 | locus YER016W, strain bim1, hits give low values 1 | locus YER111C, strain swi4, hits give low values 0.998 | locus YER155C, strain BEM2 (second series), hits give low values 1 | locus YFR010W, strain ubp6, hits give low values 0.99 | locus YGL167C, strain pmr1, hits give low values 0.998 | locus YGL173C, strain kem1, hits give low values 1 | locus YGL227W, strain vid30, hits give low values 1 | locus YGL240W, strain doc1, hits give low values 1 | locus YGL253W, strain hxk2, hits give low values 1.01 | locus YHR013C, strain ard1, hits give low values 0.973 | locus YHR027C, strain rpn1, hits give low values 0.995 | locus YHR142W, strain chs7, hits give low values 1 | locus YJL092W, strain hpr5, hits give low values 1.01 | locus YJL095W, strain BCK1 (second series), hits give low values 0.997 | locus YJL115W, strain asf1, hits give low values 0.999 | locus YJL129C, strain trk1, hits give low values 0.987 | locus YJL154C, strain vps35, hits give low values 1.01 | locus YJL164C, strain tpk1, hits give low values 1 | locus YJL166W, strain qcr8, hits give low values 0.985 | locus YJL187C, strain SWE1, hits give low values 0.992 | locus YKL160W, strain elf1, hits give low values 0.978 | locus YKR026C, strain gcn3, hits give low values 0.997 | locus YKR091W, strain srl3, hits give low values 1 | locus YLL001W, strain dnm1, hits give low values 0.968 | locus YLL026W, hits give low values 1 | locus YLL041C, strain sdh2, hits give low values 1.01 | locus YLR027C, strain aat2, hits give low values 0.998 | locus YLR221C, strain rsa3, hits give low values 0.994 | locus YLR258W, strain gsy2, hits give low values 1 | locus YLR262C, strain YPT6 (second series), hits give low values 0.981 | locus YLR320W, strain mms22, hits give low values 0.976 | locus YLR342W, strain FKS1, hits give low values 1 | locus YLR357W, strain rsc2, hits give low values 1.01 | locus YLR370C, strain arc18, hits give low values 1 | locus YLR384C, strain iki3, hits give low values 1 | locus YML120C, strain ndi1, hits give low values 0.985 | locus YMR058W, strain fet3, hits give low values 1 | locus YMR125W, strain sto1, hits give low values 0.996 | locus YMR129W, hits give low values 0.996 | locus YMR205C, strain PFK2, hits give low values 0.973 | locus YMR231W, strain pep5, hits give low values 1 | locus YNL071W, strain lat1, hits give low values 0.998 | locus YNL153C, strain GIM3, hits give low values 1.01 | locus YNL175C, strain NOP13, hits give low values 0.98 | locus YNL197C, strain WHI3, hits give low values 1.08 | locus YNL209W, strain ssb2, hits give low values 1 | locus YNL224C, strain SQS1, hits give low values 0.99 | locus YNL248C, strain rpa49, hits give low values 1 | locus YNL322C, strain KRE1 (second series), hits give low values 0.984 | locus YNR049C, strain mso1, hits give low values 1 | locus YOR001W, strain rrp6, hits give low values 1.02 | locus YOR070C, strain gyp1, hits give low values 0.998 | locus YOR080W, strain dia2, hits give low values 0.988 | locus YOR083W, strain WHI5 (second series), hits give low values 1.01 | locus YOR083W, strain WHI5, hits give low values 0.977 | locus YOR106W, strain vam3, hits give low values 0.972 | locus YOR265W, strain rbl2, hits give low values 1 | locus YOR270C, strain vph1, hits give low values 0.99 | locus YOR290C, strain snf2, hits give low values 1.01 | locus YPL051W, strain arl3, hits give low values 0.994 | locus YPL078C, strain atp4, hits give low values 0.993 | locus YPL106C, strain sse1, hits give low values 0.951 | locus YPL240C, strain hsp82, hits give low values 1.01 | locus YPL241C, strain CIN2, hits give low values 0.984
